{
  "source": "PubChem BioAssay AID538",
  "about": "(PCMD, 2006)",
  "note": "Hit rate of the full screen: of about 62,000 compounds, about 100 (0.16%) were called active. For the sample, actives were picked, then their nearest neighbours and some compounds at random. Values without a mark were called inactive.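 The calls were made as follows: active = inhibition above 20% in each of the two 10-compound mixture wells holding the compound; inactive = the rest.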",
  "data": [
    {"target": "Complement C1s subcomponent (Homo sapiens) (UniProt P09871)", "sequence (P09871 16-437 limits assumed)": "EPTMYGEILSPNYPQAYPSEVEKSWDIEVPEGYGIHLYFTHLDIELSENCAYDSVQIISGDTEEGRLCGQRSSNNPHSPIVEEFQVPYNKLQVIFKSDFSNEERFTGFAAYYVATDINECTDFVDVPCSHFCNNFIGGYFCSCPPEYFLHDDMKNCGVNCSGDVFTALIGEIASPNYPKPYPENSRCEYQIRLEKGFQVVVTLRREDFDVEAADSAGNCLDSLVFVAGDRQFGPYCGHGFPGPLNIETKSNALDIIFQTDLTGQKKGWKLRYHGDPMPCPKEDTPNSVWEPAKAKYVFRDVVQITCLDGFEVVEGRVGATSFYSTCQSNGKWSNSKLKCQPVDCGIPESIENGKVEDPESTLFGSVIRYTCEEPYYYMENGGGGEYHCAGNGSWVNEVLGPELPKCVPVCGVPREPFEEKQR", "sequence (P09871 438-688 limits assumed)": "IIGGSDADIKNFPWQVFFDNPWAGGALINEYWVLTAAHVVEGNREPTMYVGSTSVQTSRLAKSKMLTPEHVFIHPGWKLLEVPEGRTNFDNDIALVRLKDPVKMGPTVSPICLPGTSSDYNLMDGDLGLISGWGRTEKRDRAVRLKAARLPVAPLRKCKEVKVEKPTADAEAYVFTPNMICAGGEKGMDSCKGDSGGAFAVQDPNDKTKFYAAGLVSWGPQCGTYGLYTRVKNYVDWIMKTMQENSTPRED", "test": "complement C1s protease inhibitors, primary screen, biochemical, 10-compound mixtures (AID 538);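 also: 0% = enzyme wells lacking compound mixture and 100% = no-enzyme blank wells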", "settings": "purified C1s, fluorogenic AMC substrate, pooled mixtures; screened at 5 µM (by protocol)", "values": [
      {"smiles": "Cc1cc(C)c(C#N)c(SCc2ccccc2C(=O)O)n1", "mean inhibition % of two 10-compound mixtures (stronger effect = higher value)": "-0.765%"},
      {"smiles": "CCOC(=O)c1cccc(NC(=O)CCc2c(C)nc3ncnn3c2C)c1", "mean inhibition % of two 10-compound mixtures (stronger effect = higher value)": "2.35%"},
      {"smiles": "Cc1ncn(C23CC4CC(CC(O)(C4)C2)C3)n1", "mean inhibition % of two 10-compound mixtures (stronger effect = higher value)": "0.845%"},
      {"smiles": "O=C(NCc1ccco1)c1sc2cccc(F)c2c1Cl", "mean inhibition % of two 10-compound mixtures (stronger effect = higher value)": "3.97%"},
      {"smiles": "O=C1NC2(CCCCC2)N=C1c1ccccc1", "mean inhibition % of two 10-compound mixtures (stronger effect = higher value)": "2.35%"},
      {"smiles": "O=C(O)COc1nsnc1N1CCOCC1", "mean inhibition % of two 10-compound mixtures (stronger effect = higher value)": "-1.36%"},
      {"smiles": "CC1CCc2c(sc(NC(=O)c3ccc(Cn4cc(Br)cn4)o3)c2C(N)=O)C1", "note": "(configuration not stated)", "mean inhibition % of two 10-compound mixtures (stronger effect = higher value)": "-5.95%"},
      {"smiles": "Cc1cc(NC(=O)COn2nnc3ccccc32)no1", "mean inhibition % of two 10-compound mixtures (stronger effect = higher value)": "0.88%"},
      {"smiles": "CCOC(=O)c1nnn(-c2nc(OC)nc(N(C)C)n2)c1-c1ccccc1", "mean inhibition % of two 10-compound mixtures (stronger effect = higher value)": "-30.1%"},
      {"smiles": "CC(=O)Nc1ccc(S(=O)(=O)N2CCSCC2)cc1", "mean inhibition % of two 10-compound mixtures (stronger effect = higher value)": "10.8%"},
      {"smiles": "CCOC(=O)Cc1csc(NC(=O)CSc2nc(C)cc(=O)[nH]2)n1", "mean inhibition % of two 10-compound mixtures (stronger effect = higher value)": "-2.67%"},
      {"smiles": "Cc1ccc(C2CC(=O)NC(SCC(=O)OCc3ccccc3)=C2C#N)o1", "note": "(configuration not stated)", "mean inhibition % of two 10-compound mixtures (stronger effect = higher value)": "-61.3%"},
      {"smiles": "Cc1ccc(S(=O)(=O)NCC(=O)OCC(=O)N2CCc3ccccc32)cc1", "mean inhibition % of two 10-compound mixtures (stronger effect = higher value)": "5.33%"},
      {"smiles": "O=C(CN1CCN(c2ccccn2)CC1)NCc1cccs1", "mean inhibition % of two 10-compound mixtures (stronger effect = higher value)": "-12.2%"},
      {"smiles": "CCN(Cc1ccncc1)C(=O)c1cccc(S(=O)(=O)N2CCOCC2)c1", "mean inhibition % of two 10-compound mixtures (stronger effect = higher value)": "2.16%"},
      {"smiles": "Cc1c(C(=O)NCC2CCCO2)sc2nc(-c3ccccc3)cn12", "note": "(configuration not stated)", "mean inhibition % of two 10-compound mixtures (stronger effect = higher value)": "0.595%"},
      {"smiles": "O=C(O)C1CC(=O)N(Cc2cccnc2)C1", "note": "(configuration not stated)", "mean inhibition % of two 10-compound mixtures (stronger effect = higher value)": "5.36%"},
      {"smiles": "COCc1nc2ccccc2n1Cc1ccccc1Br", "mean inhibition % of two 10-compound mixtures (stronger effect = higher value)": "-10.1%"},
      {"smiles": "COC(=O)c1ccc(NC(=O)CSc2nnc(-c3ccncc3)n2C)cc1", "mean inhibition % of two 10-compound mixtures (stronger effect = higher value)": "4.27%"},
      {"smiles": "CN1CCCc2cc(C#N)c(=O)[nH]c21", "mean inhibition % of two 10-compound mixtures (stronger effect = higher value)": "-74.4%"},
      {"smiles": "CCOC(=O)n1c(SCC(=O)N(CC)CC)nc2ccccc21", "mean inhibition % of two 10-compound mixtures (stronger effect = higher value)": "12.2%"},
      {"smiles": "CCCS(=O)(=O)N1CCC(C(=O)NCCCN(C)Cc2ccccc2)CC1", "mean inhibition % of two 10-compound mixtures (stronger effect = higher value)": "2.46%"},
      {"smiles": "CC(C)c1ccc(OCC(O)Cn2cnc3ccccc32)cc1", "note": "(configuration not stated)", "mean inhibition % of two 10-compound mixtures (stronger effect = higher value)": "-21.9%"},
      {"smiles": "O=S(=O)(NCc1ccccn1)c1ccc(Br)s1", "mean inhibition % of two 10-compound mixtures (stronger effect = higher value)": "-20.3%"},
      {"smiles": "COc1ccc(Cl)cc1NC(=O)c1oc(C)nc1C", "mean inhibition % of two 10-compound mixtures (stronger effect = higher value)": "-7.77%"},
      {"smiles": "CC(C)(C)NC(=O)C(c1ccco1)N(Cc1ccc2c(c1)OCO2)C(=O)Cn1nnc2ccccc21", "note": "(configuration not stated)", "mean inhibition % of two 10-compound mixtures (stronger effect = higher value)": "22% (active)"},
      {"smiles": "O=C(c1ccc2c(c1)OCO2)N1CCNc2ccccc2C1", "mean inhibition % of two 10-compound mixtures (stronger effect = higher value)": "12.4%"},
      {"smiles": "O=C(O)CCSc1nnc(-c2ccccc2)n1-c1ccccc1", "mean inhibition % of two 10-compound mixtures (stronger effect = higher value)": "-30.3%"},
      {"smiles": "Cc1ccc2c(c1)NCC(C(=O)NC1CCC(C)CC1)O2", "note": "(configuration not stated)", "mean inhibition % of two 10-compound mixtures (stronger effect = higher value)": "-7.38%"},
      {"smiles": "CC(=O)N1CCN(c2cccc(C)c2C)CC1", "mean inhibition % of two 10-compound mixtures (stronger effect = higher value)": "6.81%"},
      {"smiles": "CC(=O)Oc1cccc(N2C(=O)CC(Nc3ccc(N4CCOCC4)cc3)C2=O)c1", "note": "(configuration not stated)", "mean inhibition % of two 10-compound mixtures (stronger effect = higher value)": "6.64%"},
      {"smiles": "O=C(COc1ccc(F)cc1)N(CC1=CCS(=O)(=O)C1)c1ccccc1", "mean inhibition % of two 10-compound mixtures (stronger effect = higher value)": "4.83%"},
      {"smiles": "Cn1c(/C(C#N)=C2/CCCCCN2)nc2ccccc21", "mean inhibition % of two 10-compound mixtures (stronger effect = higher value)": "-6.22%"},
      {"smiles": "COc1ccc(-c2cc3ccc(OCc4nn[nH]n4)cc3oc2=O)cc1", "mean inhibition % of two 10-compound mixtures (stronger effect = higher value)": "-281%"},
      {"smiles": "Cc1ccc(Cn2nnc3c(=O)n(CC(=O)N4CCCCC4)cnc32)cc1", "mean inhibition % of two 10-compound mixtures (stronger effect = higher value)": "-35.5%"},
      {"smiles": "O=S1(=O)CCN2C(=N1)SC1=C2CCN(Cc2ccccc2)C1", "mean inhibition % of two 10-compound mixtures (stronger effect = higher value)": "15.2%"},
      {"smiles": "COC(=O)c1cccc(NC(=O)CN2CCC(NC(=O)c3cc(OC)c(OC)c(OC)c3)CC2)c1", "mean inhibition % of two 10-compound mixtures (stronger effect = higher value)": "-69.7%"},
      {"smiles": "Cc1nc2ccccc2c2oc(C(=O)NCC3CCCO3)cc12", "note": "(configuration not stated)", "mean inhibition % of two 10-compound mixtures (stronger effect = higher value)": "-97.9%"},
      {"smiles": "O=C(c1cccc(S(=O)(=O)N2CCOCC2)c1)N1CCOCC1", "mean inhibition % of two 10-compound mixtures (stronger effect = higher value)": "13.9%"},
      {"smiles": "Cc1nc(C)c(C(=O)Nc2ccc(C)c(F)c2)o1", "mean inhibition % of two 10-compound mixtures (stronger effect = higher value)": "4.8%"},
      {"smiles": "COC(=O)Cn1c(=NC(=O)CSCC(=O)Nc2cc(C)on2)sc2ccccc21", "mean inhibition % of two 10-compound mixtures (stronger effect = higher value)": "5.49%"},
      {"smiles": "Nc1nc(SCCOc2ccccc2)n[nH]1", "mean inhibition % of two 10-compound mixtures (stronger effect = higher value)": "2.17%"},
      {"smiles": "CCOc1ccc(-c2nnn(CC(=O)N3CCN(c4ccc(F)cc4)CC3)n2)cc1OCC", "mean inhibition % of two 10-compound mixtures (stronger effect = higher value)": "-19.4%"},
      {"smiles": "COC(=O)c1ccc(Oc2nc(NC(C)C)nc(SC)n2)cc1", "mean inhibition % of two 10-compound mixtures (stronger effect = higher value)": "-1.35%"},
      {"smiles": "CC(C)OC(=O)c1cc(NC(=O)C2C3CCC(O3)C2C(=O)O)cc(C(=O)OC(C)C)c1", "note": "(configuration not stated)", "mean inhibition % of two 10-compound mixtures (stronger effect = higher value)": "-14.5%"},
      {"smiles": "CCCc1cc(=O)[nH]c(SCc2ccc(C#N)cc2)n1", "mean inhibition % of two 10-compound mixtures (stronger effect = higher value)": "-9.73%"},
      {"smiles": "CCCn1c(=NC(C)=O)c(C(=O)OCC)cc2c(=O)n3ccccc3nc21", "mean inhibition % of two 10-compound mixtures (stronger effect = higher value)": "-168%"},
      {"smiles": "Clc1ccc(Cn2ncc3c(NCc4cccnc4)ncnc32)cc1", "mean inhibition % of two 10-compound mixtures (stronger effect = higher value)": "3.33%"},
      {"smiles": "COc1ccc(CCNC(=O)CN2CCC(n3nnc4cc(F)ccc43)CC2)cc1OC", "mean inhibition % of two 10-compound mixtures (stronger effect = higher value)": "2.77%"},
      {"smiles": "CCOc1ccc(S(=O)(=O)N(CC(=O)O)c2ccccc2)cc1", "mean inhibition % of two 10-compound mixtures (stronger effect = higher value)": "-11.4%"},
      {"smiles": "CC(=O)Nc1ccc(NC(=O)CN2CCCC(C)C2)c(Cl)c1", "note": "(configuration not stated)", "mean inhibition % of two 10-compound mixtures (stronger effect = higher value)": "8.18%"},
      {"smiles": "Cc1ccc(CNC(=O)C2CC(=O)N(C3CCCCCCC3)C2)cc1", "note": "(configuration not stated)", "mean inhibition % of two 10-compound mixtures (stronger effect = higher value)": "-34.1%"},
      {"smiles": "CC1CN(Cc2nc3c(c(=O)n(C)c(=O)n3C)n2Cc2cccc(Cl)c2)CC(C)O1", "note": "(configuration not stated)", "mean inhibition % of two 10-compound mixtures (stronger effect = higher value)": "-18.5%"},
      {"smiles": "O=C(CS(=O)(=O)c1cn(Cc2cccc(F)c2)c2ccccc12)N1CCCCC1", "mean inhibition % of two 10-compound mixtures (stronger effect = higher value)": "-0.735%"},
      {"smiles": "O=C(C(Cc1ccccc1)n1cccc1)N1CCN(C2CCCCC2)CC1", "note": "(configuration not stated)", "mean inhibition % of two 10-compound mixtures (stronger effect = higher value)": "11.2%"},
      {"smiles": "CCOc1ccc(Cn2nnc(C(=O)NCc3ccccc3)c2N)cc1", "mean inhibition % of two 10-compound mixtures (stronger effect = higher value)": "-16.1%"},
      {"smiles": "Cc1cc(N2C(=O)C(=O)/C(=C(/O)c3ccc(Cl)cc3)C2c2cccc(Br)c2)no1", "note": "(configuration not stated)", "mean inhibition % of two 10-compound mixtures (stronger effect = higher value)": "11.8%"},
      {"smiles": "COc1cccc(-n2c(SCC(=O)NC3CCCCC3)nc3n[nH]c(C)c3c2=N)c1", "mean inhibition % of two 10-compound mixtures (stronger effect = higher value)": "-13.5%"},
      {"smiles": "Cn1c(=O)c2[nH]c(NCC3CCCO3)nc2n(-c2ccccc2)c1=O", "note": "(configuration not stated)", "mean inhibition % of two 10-compound mixtures (stronger effect = higher value)": "64.6% (active)"},
      {"smiles": "CCn1c(-c2cc(OC)ccc2OC)csc1=Nc1c(C)n(C)n(-c2ccccc2)c1=O", "mean inhibition % of two 10-compound mixtures (stronger effect = higher value)": "11.4%"},
      {"smiles": "COc1ccccc1N(C(=O)Cn1nnc2ccccc21)C(C(=O)NCc1ccco1)c1ccc(C)o1", "note": "(configuration not stated)", "mean inhibition % of two 10-compound mixtures (stronger effect = higher value)": "8.72%"},
      {"smiles": "Cc1ccc(NC(=O)N2CCC(C(=O)NCc3ccc(F)cc3)CC2)cc1", "mean inhibition % of two 10-compound mixtures (stronger effect = higher value)": "26.6%"}
    ]}
  ]
}
